# Assay results as given in PMC5540273 (PLoS ONE, 2017).
# How the values were obtained:
# Settings in all cases: concentration: 1 μM, replicates: in singlicate; n = 1
# [1] = tested on: IRAK1
# [2] = tested on: IRAK3
# [3] = tested on: IRAK4
# [4] = tested on: ITK
# [5] = tested on: JAK1(JH1domain-catalytic)
# [6] = tested on: JAK1(JH2domain-pseudokinase)
# [7] = tested on: JAK2(JH1domain-catalytic)
# [8] = tested on: JAK3(JH1domain-catalytic)
# [9] = tested on: T1, JNK1
# T1 construct: gene MAPK8
# [10] = tested on: T2, JNK2
# T2 construct: gene MAPK9
# 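Note: KINOMEscan kinase panel screen.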
Structure (SMILES),%Inh [1] [%],%Inh [2] [%],%Inh [3] [%],%Inh [4] [%],%Inh [5] [%],%Inh [6] [%],%Inh [7] [%],%Inh [8] [%],%Inh [9] [%],%Inh [10] [%]
COc1ccc(-c2coc3ccc(-c4nnc(C)o4)cc23)cc1,0,0,9,0,15,0,3,0,0,0
COc1ccc(CSc2nnc(-c3ccc4c(c3)CCO4)o2)cc1,0,0,0,8,18,0,0,0,0,0
Cc1ccc(-c2nc(Nc3ccncc3)c3ccccc3n2)s1 [GSK189015],0,19,2,22,16,38,3,0,20,19
Cc1ccc(NC(=O)Nc2ccc(Cl)cc2)cc1-c1ccc(C(=O)Nc2ccncc2)cc1 [GSK1398472],17,4,7,18,6,0,0,0,0,7
Cn1cncc1-c1cc2c(Nc3ccc(OCc4ccccc4)cc3)ncnc2cn1 [GW281179],30,1,17,12,14,0,4,0,13,1
COc1ccc(CSc2nnc(-c3ccc4ncsc4c3)o2)cc1C(F)(F)F,0,0,9,0,25,0,0,0,0,0
Cc1c(Cn2c(C)c(C)n3c(=O)cc(N4CCOCC4)nc23)cccc1C(F)(F)F [GSK2328680],0,0,0,15,0,0,0,0,50,0
Cc1c(Cn2c3ccccc3n3c(=O)cc(N4CCOCC4)nc23)cccc1C(F)(F)F [GSK2306394],0,14,11,11,13,0,35,0,21,5
Cc1ccc(NC(=O)c2ccc(Cl)cc2)cc1-c1ccc(C(=O)Nc2ccncc2)cc1 [GSK1398467],30,3,14,8,0,0,0,0,19,15
Cc1cccc2c(-c3ccncn3)c(-c3ccc(F)cc3)nn12 [GW515532],0,8,3,7,5,6,36,0,33,74
COc1ccc(Nc2nccc(-c3ccc(NC(=O)c4cc5cc(F)ccc5[nH]4)cc3)n2)cc1 [GSK1229496],10,0,0,0,0,0,18,0,4,9
COc1cccc(C2=C(Nc3cc(Cl)c(O)c(Cl)c3)C(=O)NC2=O)c1 [SB-390767],43,0,47,18,12,0,40,93.7,27,20
CS(=O)(=O)CCNCc1nc(-c2ccc3ncnc(Nc4ccc(OCc5ccccc5)c(Cl)c4)c3c2)cs1.Cl [GW582764],28,0,13,44,2,0,10,0,15,0
Nc1cccc(-c2ccc3c(N)n[nH]c3c2)n1 [GSK2192730],0,17,4,0,14,65,100,0,0,2
COc1ccc(Nc2nccc(N3CCC(NC(=O)C(C)c4ccc(Cl)cc4)C3)n2)cc1 (centres unmarked) [GSK1379735],1,10,3,14,10,0,24,0,12,0
COc1ccc2cc(-c3nc(-c4ccccc4C(C)C)[nH]c3-c3ccncc3)ccc2c1 [SB-660566],23,0,42,8,11,0,100,0,23,44
CCn1c(-c2ccccc2)nc2cnccc21 [SB-733416],45,4,38,1,0,0,30,0,21,3
c1ccc(-c2ccnc3[nH]ccc23)cc1 [SB-693578],64,0,43,18,1,2,69,76,32,0
COc1ccc(Nc2nccc(NCCNC(=O)Nc3cc(C)ccc3C)n2)cc1 [GSK1379899],0,8,3,10,0,0,16,0,20,0
CNCc1ccc2nc(NC(=O)c3ccc(C(C)(C)C)cc3)cn2c1,13,0,0,0,0,17,3,3,18,6
Cn1cnc2c(N)ncnc21 [SKF-97623],0,0,0,7,19,0,0,6,1,0
O=c1cc(N2CCOCC2)nc2n(Cc3cccc(Cl)c3Cl)c3ccccc3n12 [GSK2299009],12,15,4,13,24,0,0,0,7,32
COc1ccc(Nc2nccc(N3CCC(NC(=O)C(C)c4ccc(Cl)cc4)CC3)n2)cc1 (centres unmarked) [GSK1379812],6,18,0,22,26,6,0,0,1,14

Structure (SMILES),%Inh [1] [%],%Inh [2] [%],%Inh [3] [%],%Inh [4] [%],%Inh [5] [%],%Inh [6] [%],%Inh [7] [%],%Inh [8] [%],%Inh [9] [%],%Inh [10] [%]
COc1cccc(NC(=O)Nc2ccc(C)c(-c3ccc(C(=O)Nc4ccncc4)cc3)c2)c1 [GSK1398474],0,7,1,11,20,0,0,0,8,39
CS(=O)(=O)Cc1ccc(Nc2nccc(-c3c(-c4cccc(NC(=O)C5CCCCC5)c4)nn4ncccc34)n2)cc1 [GSK350559],24,3,25,6,0,0,16,43,43,49
COC(=O)c1cccc(NC(=O)NC2CCN(c3ccnc(Nc4ccc(F)cc4)n3)C2)c1 (centres unmarked) [GSK1379725],0,0,14,8,4,0,0,0,17,28
Fc1ccc(-c2nn3cccc(F)c3c2-c2ccncc2)cc1 [GW475620],9,2,0,0,10,30,17,0,61,93.5
Cc1ccccc1-c1cc(-c2c[nH]nc2-c2ccccn2)ccn1 [GW680061],28,2,4,12,4,0,12,0,38,30
O=C(Nc1n[nH]c2nc(-c3cccs3)c(Br)cc12)C1CC1 [SB-735297],0,0,0,0,13,21,20,0,40,15
CS(=O)(=O)CCNCc1nc(-c2ccc3ncnc(Nc4ccc5c(cnn5Cc5ccccc5)c4)c3c2)cs1.Cl.Cl [GW569716],37,0,19,17,0,0,0,0,12,2
O=C(Nc1n[nH]c2cc(-c3ccsc3)ccc12)C1CC1 [SB-732932],3,22,9,0,0,4,8,0,36,25
Cc1cnc(N)c(/C=C/c2cncc(C(=O)NCCc3ccc(Cl)cc3Cl)c2)c1.Cl [GSK190937],16,0,0,0,0,0,0,0,0,18
CC(C)c1ccc(O)cc1Nc1ccnc2ccc(C(F)(F)F)cc12 [GW482059],0,19,0,0,1,0,35,0,3,0
O=C1NC(=O)C(c2ccc(Cl)cc2)=C1Nc1ccc(O)cc1 [SB-340867],0,0,0,0,0,0,14,0,3,0
Cc1ccc(NC(=O)Nc2ccccc2)cc1-c1ccc(C(=O)Nc2ccncc2)cc1 [GSK1398471],0,0,0,8,31,0,0,0,11,29
CC(C)c1cc(-c2ccc3c(N)n[nH]c3c2)nc(N)n1 [GSK2250882],31,4,0,11,0,8,0,0,21,30
O=C(Nc1n[nH]c2nc(-c3cccs3)c(Br)cc12)C1CCCC1 [SB-743341],0,0,0,10,0,0,0,0,69,44
O=c1cc(N2CCOCC2)nc2n(Cc3ccccc3F)ccn12 [GSK2297428],0,0,0,15,10,0,0,0,1,11
Cc1nccc(-c2c(-c3ccc(F)cc3)ncn2CCCN2CCOCC2)n1.Cl [SB-282975],39,0,30,24,0,17,37,9,13,40
Cn1cncc1C(=O)NC1CCN(c2ccnc(Nc3ccc(F)cc3)n2)C1 (centres unmarked) [GSK1379717],41,0,26,1,17,0,100,0,29,3
CCc1ccc(-c2ccc3c(c2)-c2n[nH]cc2S(=O)(=O)N3C)cc1,0,0,0,0,18,14,3,0,1,0
CNC(=O)c1ccc(C)c(-n2c(C)cc(OCc3ccc(F)cc3F)c(Br)c2=O)c1,0,0,0,0,0,0,0,0,0,100
COc1cc2ncnc(Nc3cccc(Br)c3)c2cc1OC.Cl [GI230329],36,21,1,0,3,0,6,0,18,56
COc1cccc(CNC(=O)NC2CCN(c3ccnc(Nc4ccc(F)cc4)n3)C2)c1 (centres unmarked) [GSK1379723],23,5,17,9,5,0,6,0,32,3
CC[C@@H]1CO[C@H](C(=O)Nc2ccccc2)CN1c1cc(-c2ccc3c(N)n[nH]c3c2)nc(NC)n1 [GSK2376236],0,5,0,3,11,0,0,0,0,17
CCn1c(-c2c(N)noc2C)nc2cnccc21 [SB-737856],15,29,34,16,8,0,11,0,15,23

Structure (SMILES),%Inh [1] [%],%Inh [2] [%],%Inh [3] [%],%Inh [4] [%],%Inh [5] [%],%Inh [6] [%],%Inh [7] [%],%Inh [8] [%],%Inh [9] [%],%Inh [10] [%]
CC(=O)c1cccc(NC(=O)NC2CCN(c3ccnc(Nc4ccc(F)cc4)n3)C2)c1 (centres unmarked) [GSK1379710],27,11,7,8,21,9,25,0,16,13
COc1ccc(Nc2nccc(N3CCC(NC(=O)c4cc5ccccc5s4)C3)n2)cc1 (centres unmarked) [GSK1379738],37,15,19,8,15,0,100,0,22,10
COC(=O)C(Cc1ccccc1)NC(=O)NC1CCN(c2ccnc(Nc3ccc(F)cc3)n2)C1 (centres unmarked) [GSK1379714],33,0,3,4,16,0,59,0,17,1
Cc1ccc(NC(=O)Nc2ccccc2F)cc1-c1ccc(C(=O)Nc2ccncc2)cc1 [GSK1398477],0,31,1,19,12,0,12,0,28,27
CNc1nc(-c2ccc3c(N)n[nH]c3c2)cc(N2C[C@@H](C(=O)NC3CCCCC3)OC[C@H]2C)n1 [GSK2375584],21,0,0,10,11,0,0,0,3,0
CC(=O)c1c(C)c2cnc(Nc3ccc(N4CCNCC4)cn3)nc2n(C2CCCC2)c1=O,0,0,0,0,0,11,0,0,11,0
Fc1ccc(-c2nc3n(c2-c2ccncc2)CCS3)cc1 [GI98581],3,4,0,5,10,0,0,0,73,96.2
Cc1ccc(NC(=O)Nc2ccc(Cl)c(C(F)(F)F)c2)cc1-c1ccc(C(=O)Nc2ccncc2)cc1 [GSK1398470],0,9,0,18,5,0,0,0,16,14
Nc1nccc(-c2c(-c3ccc(F)cc3)ncn2C2CCN(Cc3ccccc3)CC2)n1 [SB-219980],0,0,0,7,0,0,0,0,62,95.2
COC(=O)c1cccc(NC(=O)NC2CCN(c3ccnc(Nc4ccc(OC)cc4)n3)C2)c1 (centres unmarked) [GSK1379746],35,0,23,13,14,0,2,0,37,0
CNc1cc(-c2ccc3c(N)n[nH]c3c2)nc(N)n1 [GSK2224810],0,0,0,3,12,35,4,0,0,6
NS(=O)(=O)c1cccc(N/C=C2\C(=O)Nc3ccc(S(=O)(=O)Cc4c(Cl)cccc4Cl)cc32)c1 [GSK398099],32,5,19,12,11,0,3,0,5,21
CN1c2ccc(-c3ccc(C(N)=O)cc3)cc2-c2[nH]ncc2S1(=O)=O,0,10,0,0,0,37,27,0,0,0
Nc1ncnc2occ(-c3ccc4c(c3)CCN4C(=O)Cc3cc(F)ccc3F)c12 [GSK2645446],0,0,0,0,0,0,0,0,0,0
FC(F)(F)c1ccccc1-c1cc(-c2c[nH]nc2-c2ccccn2)ccn1 [GW679396],0,0,0,8,5,0,0,0,30,32
CSc1ccc(-c2nc3n(c2-c2ccncc2)CCC3)cc1 [SKF-105561],21,0,6,12,8,15,4,0,31,49
CNc1nc(-c2ccc3c(N)n[nH]c3c2)cc(N2C[C@@H](C(=O)Nc3ccccc3)CC[C@H]2C)n1 [GSK2298859],0,0,8,12,0,0,0,0,2,15
COC(=O)C(NC(=O)NC1CCN(c2ccnc(Nc3ccc(F)cc3)n2)C1)c1ccccc1 (centres unmarked) [GSK1379712],31,6,0,0,17,5,0,0,1,0
Cl.Cl.Cl.N#Cc1ccc(CCNc2nccc(-c3cccc(CN4CCNCC4)c3)n2)cc1 [GSK2137462],0,0,0,7,3,6,0,0,32,0
COc1ccc(CSc2nnc(-c3ccc4nccn4c3)o2)cc1C(F)(F)F,44,30,38,20,0,0,13,1,0,0
Cc1ccccc1Cn1ccn2c(=O)cc(N3CCOCC3)nc12 [GSK2269905],0,0,13,20,0,0,0,0,21,20
CC(=O)c1c(C)c2cnc(Nc3ccn(C)n3)nc2n(C2CCCC2)c1=O,11,0,11,0,0,0,0,9,8,18
